Potency and activity change, negative = inhibition data for 37 compounds are collected here from PubChem BioAssay (NCATS).

Molecules are shown by their SMILES. Inconclusive results are not listed. Entries that show only a call come without a potency. Activity calls are given as the source filed them. The call rests on the fitted dose curve; in most records, active means well fitted inhibition curve with a large enough effect; inconclusive means small, poorly fitted or top-dose-only effect; inactive means flat fitted curve, though single readings scatter.

For this assay, the system named is Zika virus NS2B-NS3 protease. The assay can be described thus: Primary screen GU AMC qHTS for Zika virus inhibitors (AID 1347154). Further: nearly all actives have a fitted effect of over 70% in size. Particulars: Zika NS2B-NS3 unlinked protease, AMC fluorogenic substrate; series mostly up to 54.1 µM. Put shortly:
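Unlinked Zika NS2B hydrophilic domain–NS3 protease complex at 25 nM in 10 mM Tris-HCl pH 8.0, 0.01% Tween 20, with an AMC peptide substrate. Fluorescence change (340/450 nm) over 15 min at room temperature, normalized to controls, fitted to 4-parameter Hill.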
For orientation: In qHTS, concentration-response curves come from the screen itself.
Regarding `C[N+]1(C)CCCC(OC(=O)C(O)(c2ccccc2)c2ccccc2)C1` (configuration not stated), the Potency result was “inactive”. The same measure, in the same setting: the value for `Cc1cc(OI)c(C(C)C)cc1-c1cc(C(C)C)c(OI)cc1C` was “inactive”; that for `CCCCCC(C)N` (configuration not stated) was “inactive”. Same read-out and setting: to `Cc1cc(-n2nc3ccc(Cl)cc3n2)c(O)c(C(C)(C)C)c1` belongs “inactive”; to `CCc1nnc(NS(=O)(=O)c2ccc(N)cc2)s1`, “inactive”. The same measure, in the same setting: the value for `Cc1c(NC(=O)c2cccnc2)c(=O)n(-c2ccccc2)n1C` was “inactive”; that for `CC(=O)NCc1c(I)c(NC(C)=O)c(I)c(C(=O)O)c1I` was “inactive”; that for `NS(=O)(=O)c1ccc(C(=O)O)cc1` was “inactive”. As for `CN1CC(=O)NC1=N`, the Potency result was “inactive”. Still for that read-out and setting: the value for `CN1C(C)(C)CCCC1(C)C` was “inactive”. Still for that read-out and setting: the value for `O=c1[nH]cnc2nc[nH]c12` was “inactive”; that for `CC(=O)NS(=O)(=O)c1ccc(N)cc1` was “inactive”; that for `CN[C@@H]1[C@H](O)[C@H](NC)[C@H]2O[C@@]3(O)C(=O)C[C@@H](C)O[C@H]3O[C@@H]2[C@H]1O` was “inactive”. With `O=C1c2ccccc2C(=O)C1c1ccc(Br)cc1`, the Potency entry was “inactive”. Still for that read-out and setting: to `C[C@@H](c1ncncc1F)C(O)(Cn1cncn1)c1ccc(F)cc1F` (some centres not stated) belongs “inactive”; to `O=c1[nH]c2cc(C(F)(F)F)c(N3CCOCC3)cc2n(CP(=O)(O)O)c1=O`, “inactive”; to `NNC(=O)CP(=O)(c1ccccc1)c1ccccc1`, “inactive”. Still for that read-out and setting: to `Cc1cc(C)nc(NS(=O)(=O)c2ccc(N)cc2)n1` belongs “inactive”. With `Nc1ccncc1N`, the Potency result is “inactive”. Take `CCN(CC)CCOC(=O)C(c1ccccc1)c1ccccc1`: the Potency result is “inactive”.

For the compound `O=c1[nH]c(=O)n([C@H]2C[C@H](O)[C@@H](CO)O2)cc1I`, the Potency entry was “inactive”. The same measure, in the same setting: the value for `CCN1CC(CCN2CCOCC2)C(c2ccccc2)(c2ccccc2)C1=O` (configuration not stated) was “inactive”. Still for that read-out and setting: to `CC(=O)N[C@H]1[C@H]([C@H](O)[C@H](O)CO)OC(C(=O)O)=C[C@@H]1N=C(N)N` belongs “inactive”. `CCOC(=O)[C@H](CCc1ccccc1)N[C@@H](C)C(=O)N1CCC[C@H]1C(=O)O`: the Potency entry is “inactive”. On the same count and under the same terms, the value for `O=C(O)C(S)C(S)C(=O)O` (configuration not stated) was “inactive”. Still for that read-out and setting: to `COc1ccccc1OC(=O)Oc1ccccc1OC` belongs “inactive”. Same read-out and setting: to `CC(=O)N(CC(O)CN(C(C)=O)c1c(I)c(C(=O)NCC(O)CO)c(I)c(C(=O)NCC(O)CO)c1I)c1c(I)c(C(=O)NCC(O)CO)c(I)c(C(=O)NCC(O)CO)c1I` (configuration not stated) belongs “inactive”; to `Cn1c(=O)c2c(ncn2CCO)n(C)c1=O`, “inactive”. Turning to `Cc1ccsc1C(=CCCN1CCC[C@@H](C(=O)O)C1)c1sccc1C`, the Potency result is “inactive”.

For `O=C(O)CCCc1ccccc1`, the Potency result is “inactive”. On the same count and under the same terms, the value for `Cc1ccsc1/C=C/C1=NCCCN1C` was “inactive”; that for `O=C(O)c1ccccc1C(=O)Nc1ccc(S(=O)(=O)Nc2nccs2)cc1` was “inactive”. On the same count and under the same terms, to `O=C(O)CCCCC1CCSS1` (configuration not stated) belongs “inactive”.

With `N[C@@H](Cc1ccc(O)cc1)C(=O)O`, the activity change, negative = inhibition was 5.3% [at 6.83 µM] (inactive). Take `NC(=O)CCCCC1CCSS1` (configuration not stated): the Potency result was “inactive”. Take `O=C(NCCCN1CCOCC1)c1ccc(Cl)cc1`: the Potency result was “inactive”. Regarding `COc1ccc(O)cc1`, the Potency entry was “inactive”.
